In the supplement of paper PMC5499739:
In all, about 16,000 sequences were measured (“Z-score”: median about -0.37, highest 2% from about 3.2 on). The sample as a whole holds a higher share of the highest values than the screen did.

Each sequence was assayed on RBM10 RRM1-ZnF (GST-tagged construct) (assay: RNAcompete 7-mer binding Z-score; higher = stronger binding preference).
Experimental: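 RNAcompete: 20 pmol GST-tagged RBM10 RNA-binding constructs were incubated with a designed RNA pool of about 241,000 sequences up to 41 nt (1.5 nmol) on glutathione beads for 30 min at 4 °C and washed. Bound RNAs were identified by microarray hybridisation. Each RNA 7-mer is scored by a one-sided Z-score of its enrichment, computed over probes that contain the 7-mer within longer pool sequences.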

Sequence	RNAcompete 7-mer binding Z-score
GGUGGGA	4.26
CGUGGGC	1.85
AUAUCCU	-0.789
GGGCUAU	0.849
GAGCGGU	1.72
GUGGCGC	0.992
AGGGAUU	2.3
CGAAUGG	1.29
GUAAGGG	3.85
AGCUAAG	-0.035
UGGUGAU	1.2
UACGAGU	-0.155
GAGGUAA	2.23
GAGGAUA	2.15
AAUGGAC	2.03
CGAGGGU	3.7
UCGAGCG	0.0723
CAGAAGG	1.57
GUGUGGU	2.39
GUCUUUA	-0.652
AUUGGGU	2.9
UCGUGGG	2.53
GGUGUGU	1.7
UUAGAGG	1.31

Sequence	RNAcompete 7-mer binding Z-score
GGUCGGU	1.24
UUGAGGA	1.14
GAAGUGU	1.08
UUACAAA	-0.305
GGGGUAU	3.17
GGAGGUU	2.51
AACGACU	-0.457
CGUGGUG	1.52
GGUAGGA	3.4
CUGAGGC	-0.0155
UAUGGGC	1.47
GGUAUGA	2.19
UCUCUUG	-0.714
GGACGUA	0.833
UUUUCAU	-0.727
UGAAGAA	0.228
UAGGAGG	2.77
CCUCUUA	-0.85
CAGGUGA	1.49
GAUGAGU	1.06
CAGGGAU	2.36
GAGGGAC	2.06
UAUGGGU	2.81
GGGUGAG	4.36

Sequence	RNAcompete 7-mer binding Z-score
AGAGGUG	2.04
UAUGGAG	1.67
GGGUGGC	2.89
GGAGGUA	3.28
AGGUGUA	1.74
UAGUCAU	-0.444
UAUGGAA	1.22
AAAAGGG	3.8
AUGGGGG	4.12
GCAGGCA	0.495
UUUGCGU	-0.642
UGCCGAC	-0.652
UGGGAAG	4.03
AUACAAU	-0.539
ACAGCGA	-0.0674
GUCGGAA	0.8
AUAGGCG	0.781
UGCUUGA	-0.737
GAAGGAA	4.56
UUGGCGA	0.605
CAGCUCG	-0.704
CCCUUAU	-0.831
AUAGGGA	2.86
CUGGGCC	-0.0285

Sequence	RNAcompete 7-mer binding Z-score
AAGGUAG	3.69
CGUGCUG	-0.149
AUGGGCA	2.11
ACUGGGG	1.89
CCAUCUG	-0.772
UCCAACC	-0.805
CAAGGUG	1.76
GCUGGGU	2.3
AGAAGGA	3.99
GCGGGAA	2.66
AUGGUGG	3.82
GGGGCAG	3.4
AAGGAAA	3.36
GAGAAGG	4.53
CGGCGGG	2.07
GUCAGCU	-0.425
GGUGGGU	3.78
UCAUUAA	-0.509
GGAAAAA	1.86
AGGGGAU	3.64
CAUGAGG	1.03
UUGGGAC	1.58
AAAAGGU	2.33
UGUGGUG	1.84

Sequence	RNAcompete 7-mer binding Z-score
CAGGGGA	2.99
GUGUGUC	0.137
CUAGCGA	-0.347
UCACUUA	-0.724
UGGGUGG	4.14
GGGAUUG	3.5
GAUUGGG	3.62
GGUGGAA	3.81
GCCGUUA	-0.607
AAGGGUU	4.07
CGCGGGG	2.15
AGUGGUA	2.01
UGGGUAG	3.5
AGUAGGG	4.16
AUCUAAC	-0.681
GAGCUGA	0.417
GUGGAAC	1.61
CGUAUUU	-0.769
UGGGUCG	2.09
GAAGGGC	2.98
GGGAUAC	2.5
CGUGAUC	-0.704
UUGCCGU	-0.659
UGGGGCU	2.3

Sequence	RNAcompete 7-mer binding Z-score
GAUAUAU	-0.178
UAGGAAG	1.72
UAGGGGC	2.25
UUUUGAU	-0.629
CGGUGGA	2.43
UAAACAA	-0.392
GGUUAGG	4.59
UGUGGGA	2.87
UGUACAC	-0.24
AGGGAAC	2.57
AGGAACU	-0.0155
CCGUUCC	-0.967
UAUACUC	-0.769
AUGGAAA	2.57
CAUGGGG	2.42
GUUUGUG	0.865
UUGAACG	-0.139
UGGAGGG	4.07
UGAACAC	-0.347
GAAUGGA	4.02
AAUUAUA	-0.464
UAUAAUA	-0.412
GGAAGGU	4.23
AUACACC	-0.795

Sequence	RNAcompete 7-mer binding Z-score
CAAUUAA	-0.633
GGUUGAG	3.3
CGCGUGC	-0.223
CGGUGUG	1.72
UCUGCAG	-0.629
CCUGAUC	-0.792
AGGGGGA	2.47
UCCGAUG	-0.464
CAUCAAG	-0.47
CAGGGGG	2.94
GUCGUAG	0.056
UUGUUAC	-0.373
AAGAAGA	1.11
UGCGAUA	-0.223
CGGUAAA	0.29
AGUGGGA	4.13
GUGGCGG	3.26
UUUGCUC	-0.867
CGCUAUC	-0.668
UGGUGGU	2.8
UGAAGCG	0.608
AAAGGAC	2.39
UGGUAGG	2.98
UCUGACG	-0.535

Sequence	RNAcompete 7-mer binding Z-score
CCUUGUA	-0.733
CCGCUCC	-0.474
GUGUGGG	3.93
UAAGGGC	1.49
UGGGGUC	2.57
AGCAUAA	-0.292
GGAGUUG	2.64
CGGCUUG	-0.324
UGGAGGC	1.96
GGGAUUC	1.12
AUGUGGG	3.84
ACGAUUA	-0.366
AGGUGGU	2.18
GGGUAAA	3.98
AUGAGGU	1.9
UGGGGUG	4.74
AAAUGGA	3.63
GGGCUCA	0.485
